For some of these results: Entries with a potency or affinity are not part of this list.

Design in all cases: scale not given: direction of the effect not stated beside the values
In test [1] the target is Protein translocase subunit SecA (Escherichia coli (strain K12)) (UniProt P10408). The test is described as follows: Assay to Identify E. coli SecA ATPase Inhibitors. Particulars: 30 µM. In kind it is functional.
Test [2] deals with T1, Ubiquitin-activating enzyme e1, putative (Leishmania donovani (strain BPK282A1)) (UniProt E9BSI1).
T1 sequence (whole entry): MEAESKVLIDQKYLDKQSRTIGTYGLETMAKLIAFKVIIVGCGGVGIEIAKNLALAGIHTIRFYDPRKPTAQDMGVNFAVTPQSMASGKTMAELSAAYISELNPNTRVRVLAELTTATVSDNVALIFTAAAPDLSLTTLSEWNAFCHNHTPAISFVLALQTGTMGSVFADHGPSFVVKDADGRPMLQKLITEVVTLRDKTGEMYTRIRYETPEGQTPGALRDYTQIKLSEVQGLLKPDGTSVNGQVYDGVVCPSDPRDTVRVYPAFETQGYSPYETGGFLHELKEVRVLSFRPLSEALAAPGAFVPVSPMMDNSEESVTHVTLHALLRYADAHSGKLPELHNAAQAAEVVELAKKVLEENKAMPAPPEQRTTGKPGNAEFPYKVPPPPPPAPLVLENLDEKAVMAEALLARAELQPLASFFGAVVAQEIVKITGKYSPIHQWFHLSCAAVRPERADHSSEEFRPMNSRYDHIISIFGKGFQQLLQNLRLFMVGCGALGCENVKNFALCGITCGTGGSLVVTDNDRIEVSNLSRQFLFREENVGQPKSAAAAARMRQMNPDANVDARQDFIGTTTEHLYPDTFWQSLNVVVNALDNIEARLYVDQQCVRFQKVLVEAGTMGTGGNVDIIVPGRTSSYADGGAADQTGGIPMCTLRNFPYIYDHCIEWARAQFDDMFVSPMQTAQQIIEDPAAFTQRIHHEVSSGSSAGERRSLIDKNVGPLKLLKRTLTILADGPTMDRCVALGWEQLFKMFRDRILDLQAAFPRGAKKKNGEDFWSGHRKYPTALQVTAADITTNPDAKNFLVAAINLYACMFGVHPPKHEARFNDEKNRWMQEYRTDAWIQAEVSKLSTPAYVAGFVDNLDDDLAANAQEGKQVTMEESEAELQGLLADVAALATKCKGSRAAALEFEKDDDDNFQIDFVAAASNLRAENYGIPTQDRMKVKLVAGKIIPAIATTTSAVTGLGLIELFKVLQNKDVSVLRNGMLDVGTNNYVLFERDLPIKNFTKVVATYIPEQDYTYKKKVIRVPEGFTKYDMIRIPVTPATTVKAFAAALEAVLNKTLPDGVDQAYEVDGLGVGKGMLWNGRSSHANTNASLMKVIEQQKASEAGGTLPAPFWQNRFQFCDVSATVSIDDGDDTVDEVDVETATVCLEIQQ
The test is described as follows: Leishmania donovani Ubiquitin Activating Enzyme (LdE1). In kind it is functional. As to conditions: 30 µM.

Test [3] addresses AMP-activated protein kinase, AMPK (Homo sapiens) (UniProt P54646+O43741+P54619+Q9UGJ0+Q9Y478+Q13131+Q9UGI9). The test is described as follows: AMP-dependent Kinase enzyme assay. An in vitro enzyme assay that detects ADP turnover that is directly proportional to AMPK activity. This uses naive AMPK that is activated during the assay with MK-8722. In kind it is functional. Particulars: 30 µM.

In test [4] the target is Sialic acid-binding Ig-like lectin 9 (Homo sapiens) (UniProt Q9Y336). The test is described as follows: Hs-Siglec9 ALPHAscreen SOP 20170721. Particulars: 10 µM. (Alpha assays give light when donor and acceptor beads are brought close together.)
The next test deals with Trypanosoma cruzi. The test is described as follows: Trypanosoma cruzi phosphomannomutase and mannose-1-phosphate guanylyltransferase assay. In kind it is functional. As to conditions: 10 µM.
Test [5] addresses T2, Arginase-2, mitochondrial (Homo sapiens) (UniProt P78540).
T2 sequence (whole entry): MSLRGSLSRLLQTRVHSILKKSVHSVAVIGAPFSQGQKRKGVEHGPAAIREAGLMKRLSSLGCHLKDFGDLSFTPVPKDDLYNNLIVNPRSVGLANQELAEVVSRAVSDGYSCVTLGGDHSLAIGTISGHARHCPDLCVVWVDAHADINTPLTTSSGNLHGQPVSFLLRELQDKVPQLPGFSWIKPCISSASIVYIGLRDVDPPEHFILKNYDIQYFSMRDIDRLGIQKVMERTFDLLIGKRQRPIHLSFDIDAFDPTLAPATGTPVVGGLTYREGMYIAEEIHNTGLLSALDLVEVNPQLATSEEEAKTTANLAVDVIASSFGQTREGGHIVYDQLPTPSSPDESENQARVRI
The test is described as follows: in vitro enzyme assay to detect the production of urea directly proportional to the activity of Arginase II. Note: in the data most compounds retested in dose-response had high values. Type of test: functional. Particulars: 33.3 µM.

Test [6] deals with T3, Proteasome subunit beta (Trypanosoma cruzi) (UniProt O96673).
T3 sequence (whole entry): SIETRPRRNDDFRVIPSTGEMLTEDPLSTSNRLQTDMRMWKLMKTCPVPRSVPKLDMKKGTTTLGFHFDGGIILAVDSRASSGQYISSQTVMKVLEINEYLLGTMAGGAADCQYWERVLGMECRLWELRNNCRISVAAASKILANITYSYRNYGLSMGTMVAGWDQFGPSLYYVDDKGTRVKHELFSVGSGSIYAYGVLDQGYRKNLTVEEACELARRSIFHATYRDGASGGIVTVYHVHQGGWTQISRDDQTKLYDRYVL
The test is described as follows: Trypanosoma cruzi proteasome chymotrypsin-like activity (TcProtChymo) assay. Note: in the data most compounds retested in dose-response had high values. In kind it is functional. As to conditions: 9.37 µM.

The species entered for a further test is Homo sapiens. The test is described as follows: To identify inhibition of the IFN signalling (Jak-Stat) pathway via expression of an eGFP reporter gene under the control of an IFN-stimulated response element (ISRE) containing MxA promoter. Type of test: functional. Particulars: 30 µM. A general note: In a reporter assay the amount or activity of a reporter protein is the signal.

The target of test [7] is T4, Tyrosyl-tRNA synthetase, putative (Trypanosoma cruzi (strain CL Brener)) (UniProt Q4DSP6).
T4 sequence (whole entry): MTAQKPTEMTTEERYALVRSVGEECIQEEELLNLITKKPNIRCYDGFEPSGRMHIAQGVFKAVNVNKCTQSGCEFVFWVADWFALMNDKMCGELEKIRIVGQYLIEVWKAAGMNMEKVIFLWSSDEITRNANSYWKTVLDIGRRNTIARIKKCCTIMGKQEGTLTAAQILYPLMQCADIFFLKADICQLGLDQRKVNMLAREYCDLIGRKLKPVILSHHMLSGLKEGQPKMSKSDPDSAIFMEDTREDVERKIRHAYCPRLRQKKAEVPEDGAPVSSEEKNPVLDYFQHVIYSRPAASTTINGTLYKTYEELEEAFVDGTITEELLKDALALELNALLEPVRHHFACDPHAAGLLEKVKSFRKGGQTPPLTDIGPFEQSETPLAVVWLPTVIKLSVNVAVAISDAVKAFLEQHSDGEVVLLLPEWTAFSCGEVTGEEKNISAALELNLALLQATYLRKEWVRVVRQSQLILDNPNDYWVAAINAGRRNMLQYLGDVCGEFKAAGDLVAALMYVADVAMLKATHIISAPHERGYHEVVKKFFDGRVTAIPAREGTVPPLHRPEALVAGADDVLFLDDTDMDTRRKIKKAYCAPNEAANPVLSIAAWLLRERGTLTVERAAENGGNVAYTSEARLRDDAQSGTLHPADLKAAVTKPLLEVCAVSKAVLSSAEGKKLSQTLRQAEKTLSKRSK
The test is described as follows: Trypanosoma cruzi tyrosyl tRNA synthetase (TcYRS) _High Tyrosine SOP. Note: in the data most compounds retested in dose-response had high values. In kind it is functional. Particulars: 30 µM.

Test [8] concerns the target T4, Tyrosyl-tRNA synthetase, putative (Trypanosoma cruzi (strain CL Brener)). The test is described as follows: Trypanosoma cruzi tyrosyl tRNA synthetase (TcYRS) SOP. Type of test: functional. Particulars: 30 µM.
Test [9] deals with Chromo domain-containing protein 1 (Saccharomyces cerevisiae (strain ATCC 204508 / S288c) (Baker's yeast)) (UniProt P32657). The test is described as follows: ScCHD-1 Enzyme Inhibition Assay. Note: in the data most compounds retested in dose-response had high values. In kind it is functional. As to conditions: 30 µM.
Chain of Chromo domain-containing protein 1 (Saccharomyces cerevisiae (strain ATCC 204508 / S288c) (Baker's yeast)) (P32657 whole entry, the tested form may be a part): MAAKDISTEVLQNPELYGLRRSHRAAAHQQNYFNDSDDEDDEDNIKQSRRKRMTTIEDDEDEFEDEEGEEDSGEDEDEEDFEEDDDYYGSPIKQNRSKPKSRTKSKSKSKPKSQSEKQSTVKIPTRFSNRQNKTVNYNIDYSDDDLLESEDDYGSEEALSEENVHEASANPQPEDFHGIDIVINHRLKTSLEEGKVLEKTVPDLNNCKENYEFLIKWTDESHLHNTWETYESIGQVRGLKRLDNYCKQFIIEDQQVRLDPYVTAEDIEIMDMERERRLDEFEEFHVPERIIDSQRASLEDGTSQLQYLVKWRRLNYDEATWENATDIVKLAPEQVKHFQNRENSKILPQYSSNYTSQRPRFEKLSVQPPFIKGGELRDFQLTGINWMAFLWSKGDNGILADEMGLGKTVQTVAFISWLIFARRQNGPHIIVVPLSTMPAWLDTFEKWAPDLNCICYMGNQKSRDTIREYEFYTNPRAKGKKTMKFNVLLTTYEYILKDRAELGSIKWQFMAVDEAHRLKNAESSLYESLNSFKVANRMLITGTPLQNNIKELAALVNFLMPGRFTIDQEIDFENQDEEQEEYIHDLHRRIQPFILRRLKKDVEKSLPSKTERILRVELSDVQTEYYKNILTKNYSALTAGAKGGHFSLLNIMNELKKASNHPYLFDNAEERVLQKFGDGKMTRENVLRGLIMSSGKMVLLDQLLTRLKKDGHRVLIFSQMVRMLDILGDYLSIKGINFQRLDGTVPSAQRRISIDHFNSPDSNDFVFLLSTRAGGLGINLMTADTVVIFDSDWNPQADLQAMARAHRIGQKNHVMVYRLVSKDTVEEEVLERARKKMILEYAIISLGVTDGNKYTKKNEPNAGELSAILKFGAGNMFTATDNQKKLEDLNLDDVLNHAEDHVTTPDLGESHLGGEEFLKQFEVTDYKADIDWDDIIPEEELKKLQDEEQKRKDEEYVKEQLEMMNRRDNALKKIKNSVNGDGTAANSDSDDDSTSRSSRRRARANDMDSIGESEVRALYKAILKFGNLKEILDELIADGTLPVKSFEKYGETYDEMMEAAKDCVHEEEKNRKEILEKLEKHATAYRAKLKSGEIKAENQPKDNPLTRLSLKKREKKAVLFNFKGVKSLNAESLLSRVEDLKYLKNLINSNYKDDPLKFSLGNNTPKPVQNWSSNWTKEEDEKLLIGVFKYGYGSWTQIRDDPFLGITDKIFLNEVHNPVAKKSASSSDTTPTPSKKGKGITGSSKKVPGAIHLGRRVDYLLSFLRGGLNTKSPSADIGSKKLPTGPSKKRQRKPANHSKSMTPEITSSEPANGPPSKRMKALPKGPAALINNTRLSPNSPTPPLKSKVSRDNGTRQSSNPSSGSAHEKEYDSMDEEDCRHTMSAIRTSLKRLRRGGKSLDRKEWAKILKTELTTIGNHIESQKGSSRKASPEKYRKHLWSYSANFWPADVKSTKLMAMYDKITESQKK

Chain of Protein translocase subunit SecA (Escherichia coli (strain K12)) (P10408 whole entry): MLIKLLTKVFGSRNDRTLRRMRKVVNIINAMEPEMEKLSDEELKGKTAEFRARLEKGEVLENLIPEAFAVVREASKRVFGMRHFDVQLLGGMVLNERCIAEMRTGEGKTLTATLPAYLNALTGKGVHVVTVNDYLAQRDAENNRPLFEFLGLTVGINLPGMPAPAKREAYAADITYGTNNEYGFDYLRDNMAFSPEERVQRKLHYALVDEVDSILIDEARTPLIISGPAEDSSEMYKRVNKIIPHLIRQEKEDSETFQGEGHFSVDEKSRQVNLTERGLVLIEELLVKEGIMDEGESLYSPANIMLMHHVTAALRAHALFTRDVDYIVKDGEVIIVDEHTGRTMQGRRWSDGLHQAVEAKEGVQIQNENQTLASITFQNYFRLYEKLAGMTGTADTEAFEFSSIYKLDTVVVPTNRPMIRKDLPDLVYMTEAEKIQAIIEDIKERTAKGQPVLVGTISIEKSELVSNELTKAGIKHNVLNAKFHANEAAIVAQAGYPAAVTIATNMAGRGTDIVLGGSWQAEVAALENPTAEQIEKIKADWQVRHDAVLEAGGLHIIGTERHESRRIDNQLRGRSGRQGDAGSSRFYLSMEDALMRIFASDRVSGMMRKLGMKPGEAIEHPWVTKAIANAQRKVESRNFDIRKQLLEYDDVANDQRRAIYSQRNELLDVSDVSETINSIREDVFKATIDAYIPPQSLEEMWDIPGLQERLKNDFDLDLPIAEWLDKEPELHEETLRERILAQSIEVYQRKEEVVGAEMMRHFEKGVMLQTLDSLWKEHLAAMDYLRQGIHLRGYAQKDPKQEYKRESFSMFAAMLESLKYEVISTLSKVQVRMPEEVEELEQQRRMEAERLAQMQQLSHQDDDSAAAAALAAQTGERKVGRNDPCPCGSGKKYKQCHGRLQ
Chain of Sialic acid-binding Ig-like lectin 9 (Homo sapiens) (Q9Y336 whole entry): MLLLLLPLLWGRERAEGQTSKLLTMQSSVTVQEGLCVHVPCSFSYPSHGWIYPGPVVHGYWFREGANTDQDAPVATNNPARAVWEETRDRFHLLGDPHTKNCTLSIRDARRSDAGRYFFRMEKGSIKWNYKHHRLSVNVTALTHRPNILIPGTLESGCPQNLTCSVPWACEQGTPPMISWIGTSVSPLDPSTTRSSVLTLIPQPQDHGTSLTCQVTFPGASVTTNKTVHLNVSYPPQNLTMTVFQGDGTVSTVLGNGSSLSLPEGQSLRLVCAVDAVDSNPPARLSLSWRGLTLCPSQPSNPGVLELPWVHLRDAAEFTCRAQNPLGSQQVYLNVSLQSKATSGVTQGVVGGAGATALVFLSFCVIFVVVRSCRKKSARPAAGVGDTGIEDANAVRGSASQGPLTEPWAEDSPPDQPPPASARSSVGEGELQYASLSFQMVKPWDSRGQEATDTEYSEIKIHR

For `COCc1cccc(NC(C)C(=O)N(C)Cc2ccccc2)c1` (stereo not drawn), the Percent Effect in test [1] is -8.46%; in test [2] it was 10.8%; in test [3] it was -16.3%; in [4], 48%; with Trypanosoma cruzi it was 7.92%; in test [5], 33.5%. For the same molecule, the Percent Effect is -1.46% in [6]; -2.64% in the test listed under Homo sapiens; 6.45% in test [7]; 13.6% in test [8]; -14.3% in [9].
As for `CCc1nnc(Nc2cccc(C3CCN(CCO)CC3)n2)s1`, the Percent Effect was -7.83% in [1]; 12.2% in test [2]; 0.559% in test [3]; 1.33% in test [4]; 1.58% with Trypanosoma cruzi; -2.55% in test [5]. Moreover, the Percent Effect in test [6] was 14%; in the test listed under Homo sapiens, 24%; in test [7] it was 2.15%; in test [8], 11.7%; in test [9] it was -26.9%.
Consider `COCCC(=O)N1CCC(c2noc3nc(C)cc(C(F)(F)F)c23)CC1`, for which the Percent Effect in [1] was -0.633%; in test [2], 6.76%; in test [3], 7.83%; in [4], 4.3%; with Trypanosoma cruzi, -6.13%; in test [5], -2.55%. Also, the Percent Effect in [6] came out at 13.1%; in the test filed under Homo sapiens, 8.05%; in [7], 2.15%; in test [8] it was 6.49%; in test [9], 9.94%.
For the molecule `O=C(CSC1=NS(=O)(=O)c2cc(F)ccc2N1)c1ccc(Cl)cc1`, the Percent Effect was -1.43% in [1]; 0% in test [2]; 2.41% in [3]; -0.28% in [4]; -5.42% in the test on Trypanosoma cruzi; 4.52% in test [5]. For the same molecule, the Percent Effect is 6.44% in test [6]; 11.1% in the test filed under Homo sapiens; 4.23% in test [7]; 11.5% in test [8]; -7.8% in test [9].
For `CN(C)CCNC(=O)CNC(=O)N1CCc2c([nH]c3ccc(Cl)cc23)C1`, the Percent Effect in test [1] is -4.87%; in test [2] it was -1.33%; in test [3] it was 9.82%; in test [4], 0.772%; in the test on Trypanosoma cruzi, -2.55%; in test [5], -9.33%. Besides, the Percent Effect in test [6] is 0.185%; in the test listed under Homo sapiens, -14.7%; in [7], -1.06%; in test [8] it was -7.69%; in test [9], -0.829%.
Turning to `COCCN1CC[C@H](O)[C@@H]1Cc1ccccc1`, the Percent Effect in test [1] is -2.09%; in test [2], 12%; in test [3] it was -0.98%; in test [4], 0.93%; in the test with Trypanosoma cruzi, 0.786%; in test [5], 6.87%. Besides, the Percent Effect in [6] is 20%; in the test filed under Homo sapiens it was 22.1%; in test [7] it was 5.29%; in test [8], 7.69%; in [9], -4.88%.
`Cc1n[nH]c(C)c1NC(=O)CN1CCc2c(nc(C3CC3)n2C)C1`: the Percent Effect in [1] is -1.39%; in [2], 20.8%; in test [3], -6.42%; in test [4], -4.94%; in the test on Trypanosoma cruzi, -9.36%; in test [5], 0%. The Percent Effect is 10.6% in [6]; 37.3% in the test filed under Homo sapiens; 3.88% in test [7]; 2.44% in test [8]; -7.54% in [9].
For the molecule `COC(=O)c1cccn1C1CCN(C(=O)c2cc(F)ccc2F)CC1`, the Percent Effect in [1] was -4.16%; in test [2] it was 13%; in [3] it was 1.19%; in [4], 0.495%; in the test on Trypanosoma cruzi, 4.87%; in test [5] it was -6.76%. The Percent Effect in [6] is 3.04%; in the test listed under Homo sapiens, 19.8%; in test [7] it was 5.83%; in test [8], 14.6%; in [9], -9.49%.

Source of the values: ChEMBL document CHEMBL3988442, “University of Dundee, Small-Polar-MMV Screening Library” (2021).
